Assay results published in PubChem BioAssay (Tox21).
Inconclusive results are not listed. Unmarked numbers belong to inactive results. Calls come from the whole dose curve; as a rule, active = well fitted curve in the direction sought with a large enough effect in the repeat runs; inconclusive = weak or mixed curves; inactive = no such curve, though single readings can be large; an effect the other way counts as inactive or inconclusive.

assay: qHTS RealTime-Glo MT Cell Viability Assay in HEK293 cells - 8 hour (AID 1224887); settings: RealTime-Glo luminescence; series mostly up to 76.8 µM; activity change, negative = cytotoxicity: at the top concentration; note: top concentration of the series differs between compounds; nearly all actives have a fitted effect of over 50% in size
Procedure, shortened: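 600 HEK293 cells per well, dispensed already mixed with RealTime-Glo MT reagents. Compound dosing came 5 h later. The same wells were read for luminescence at 0, 8, 16, 24, 32 and 40 h of exposure at 37 C.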
% is set by controls: 0 for no effect and ±100 for the full control effect.

SMILES | activity change, negative = cytotoxicity
O=c1oc2c(O)c(O)cc3c(=O)oc4c(O)c(O)cc1c4c23 | -0.845% [at 15.8 µM]
Cc1nnc(SCC2=C(C(=O)O)N3C(=O)[C@@H](NC(=O)Cn4cnnn4)[C@H]3SC2)s1 | 10.7% [at 35.3 µM]
Cc1cc(S(=O)(=O)O)c(N)cc1Cl | 0.347%
COc1cc(C)ccc1C(C)C | 7.39%
Cc1ccsc1C(=CCCN1CCC[C@@H](C(=O)O)C1)c1sccc1C | 5.05% [at 35.3 µM]
C=CC1CO1 (stereo not drawn) | 8.93%
CNCCC(Oc1ccccc1OC)c1ccccc1 (stereo not drawn) | -16.5% [at 35.3 µM]
FC(F)(F)C(F)(F)C(F)(F)C(F)(F)C(F)(F)C(F)(F)C(F)(F)C(F)(F)Br | 9.76% [at 35.3 µM]
CCN(CC)C(=O)N(CC)CC | 7.73%
CN(CC1(C)CCCO1)S(=O)(=O)c1ccc(Cl)c(S(N)(=O)=O)c1 (stereo not drawn) | 2.59% [at 35.3 µM]
O=CCCc1ccccc1 | -0.77%
CN1C(=O)CC(c2ccccc2)C1=O (stereo not drawn) | 10.5% [at 35.3 µM]
CCCN(CCC)C(=O)C(CCC(=O)O)NC(=O)c1ccccc1 (stereo not drawn) | 5.43% [at 35.3 µM]
CC(=O)Nc1ccc(C)c(Cl)c1 | -14.8%
CCCCN1C[C@H](O)[C@@H](O)[C@H](O)[C@H]1CO | 2.02% [at 35.3 µM]
Cc1cccc(C)c1NC(=O)CN1CCCCCC1 | 5.5% [at 35.3 µM]
CO[C@@]1(NC(=O)CSCC#N)C(=O)N2C(C(=O)O)=C(CSc3nnnn3C)CS[C@@H]21 | 0.409% [at 35.3 µM]
FC(F)(F)C(Cl)(Cl)Cl | -1.75%
CCC(=O)Nc1ccc(O)cc1 | 16.1% [at 35.3 µM]

SMILES | activity change, negative = cytotoxicity
N#Cc1ccc(C(c2ccc(C#N)cc2)n2cncn2)cc1 | 1.15% [at 35.3 µM]
CCOc1ccc2nc(N)sc2c1 | 1.52%
Cc1ccc([N+](=O)[O-])cc1Cl | -1.71%
CCCCCCC | -12.1%
CCc1cc(Cl)c(OC)c(C(=O)NC[C@@H]2CCCN2CC)c1O | -6.19% [at 35.3 µM]
CC(C)O | -0.992%
CC(CNC1CCCCC1)OC(=O)c1ccccc1 (stereo not drawn) | -13% [at 35.3 µM]
CC(=O)OC1C2(C)CCC(C2)C1(C)C (stereo not drawn) | -0.507%
COc1ccc(S(=O)(=O)Nc2nnc(CC(C)C)s2)cc1 | 11.7% [at 35.3 µM]
NC/C=C/C(=O)O | 1.6% [at 35.3 µM]
C1CSCCS1 | 1.3%
C[C@]12C(=O)OC(=O)[C@H]1[C@H]1C=C[C@@H]2C1 | 17.9%
OCCN(CCO)CCN(CCO)CCO | -0.0573%
CC(C)NCC(O)COc1ccc(CCOCC2CC2)cc1 (stereo not drawn) | -2.09% [at 35.3 µM]
NC1=NCC2c3ccccc3Cc3ccccc3N12 (stereo not drawn) | -1.42% [at 35.3 µM]
CC(C)(CO)[C@@H](O)C(=O)NCCC(=O)O | 6.21%
CCCCNC(=S)NCCCC | -13.5%
CC(C)CCCCCCc1ccc(OCCOCCO)cc1 | 0.466%
CC(=O)O[C@H]1CC[C@@]2(C)C(=CC[C@@H]3[C@@H]2CC[C@]2(C)C(C(C)=O)=CC[C@@H]32)C1 | -9.7% [at 35.3 µM]

assay: A CellTox Green Cytotoxicity Assay to monitor cytotoxicity in HEK293 cells - 16 hour (AID 1224888); settings: CellTox Green fluorescence; series mostly up to 76.8 µM; activity change: at the top concentration; note: nearly all actives have a fitted effect of over 35% in size
Procedure, shortened: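 Dead-cell fluorescence measured kinetically: asymmetric cyanine dye, HEK293, 600 cells/well, 5 h settle, 23 nL cpd/DMSO, 37 C, reads 0–40 h every 8 h.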

SMILES | activity change
O=c1oc2c(O)c(O)cc3c(=O)oc4c(O)c(O)cc1c4c23 | 13% [at 15.8 µM, stronger effect = higher value]
Cc1nnc(SCC2=C(C(=O)O)N3C(=O)[C@@H](NC(=O)Cn4cnnn4)[C@H]3SC2)s1 | 1.26% [at 35.3 µM, stronger effect = higher value]
COc1cc(C)ccc1C(C)C | -1.48%
Cc1ccsc1C(=CCCN1CCC[C@@H](C(=O)O)C1)c1sccc1C | -13.9% [at 35.3 µM, stronger effect = higher value]
C=CC1CO1 (stereo not drawn) | 9.92%
CNCCC(Oc1ccccc1OC)c1ccccc1 (stereo not drawn) | -0.962% [at 35.3 µM, stronger effect = higher value]
FC(F)(F)C(F)(F)C(F)(F)C(F)(F)C(F)(F)C(F)(F)C(F)(F)C(F)(F)Br | -5.47% [at 35.3 µM, stronger effect = higher value]
CCN(CC)C(=O)N(CC)CC | 18.6%
CN(CC1(C)CCCO1)S(=O)(=O)c1ccc(Cl)c(S(N)(=O)=O)c1 (stereo not drawn) | 0.951% [at 35.3 µM, stronger effect = higher value]
O=CCCc1ccccc1 | 0.485%
CN1C(=O)CC(c2ccccc2)C1=O (stereo not drawn) | -0.62% [at 35.3 µM, stronger effect = higher value]
CC(=O)Nc1ccc(C)c(Cl)c1 | 6.86%
CCCCN1C[C@H](O)[C@@H](O)[C@H](O)[C@H]1CO | -10.6% [at 35.3 µM, stronger effect = higher value]
Cc1cccc(C)c1NC(=O)CN1CCCCCC1 | 3.24% [at 35.3 µM, stronger effect = higher value]
CO[C@@]1(NC(=O)CSCC#N)C(=O)N2C(C(=O)O)=C(CSc3nnnn3C)CS[C@@H]21 | -14.8% [at 35.3 µM, stronger effect = higher value]
FC(F)(F)C(Cl)(Cl)Cl | -15.6%
CCC(=O)Nc1ccc(O)cc1 | 4.73% [at 35.3 µM, stronger effect = higher value]
N#Cc1ccc(C(c2ccc(C#N)cc2)n2cncn2)cc1 | -11.2% [at 35.3 µM, stronger effect = higher value]

SMILES | activity change
CCOc1ccc2nc(N)sc2c1 | 1.33%
Cc1ccc([N+](=O)[O-])cc1Cl | 3.31%
CCCCCCC | 18%
CCc1cc(Cl)c(OC)c(C(=O)NC[C@@H]2CCCN2CC)c1O | -1.12% [at 35.3 µM, stronger effect = higher value]
CC(C)O | 13.9%
CC(CNC1CCCCC1)OC(=O)c1ccccc1 (stereo not drawn) | -18.1% [at 35.3 µM, stronger effect = higher value]
CC(=O)OC1C2(C)CCC(C2)C1(C)C (stereo not drawn) | 6.08%
COc1ccc(S(=O)(=O)Nc2nnc(CC(C)C)s2)cc1 | -16.4% [at 35.3 µM, stronger effect = higher value]
NC/C=C/C(=O)O | -5.73% [at 35.3 µM, stronger effect = higher value]
C1CSCCS1 | 1.37%
C[C@]12C(=O)OC(=O)[C@H]1[C@H]1C=C[C@@H]2C1 | 5.93%
O=S(=O)(O)C(F)(F)F | 11.1%
CC(C)NCC(O)COc1ccc(CCOCC2CC2)cc1 (stereo not drawn) | 1.24% [at 35.3 µM, stronger effect = higher value]
NC1=NCC2c3ccccc3Cc3ccccc3N12 (stereo not drawn) | -22% [at 35.3 µM, stronger effect = higher value]
CC(C)(CO)[C@@H](O)C(=O)NCCC(=O)O | 3.85%
CCCCNC(=S)NCCCC | -0.834%
CC(C)CCCCCCc1ccc(OCCOCCO)cc1 | -9.05%
